# Screens deposited in PubChem by National Center for Advancing Translational Sciences (NCATS).
# A selection: hits, their analogues and other compounds. The true share with any hit is near 18%.
# TGFb inhibitor – TGF-b pathway inhibition; AID 588855; HepG2 CAGA-GFP TGF-b/SMAD3 reporter, GFP fluorescence, 18 h; TGF-beta stimulated, 500 pg/mL final; hit rate 1.2% among 410,000; Potency, µM (highest dose often 46.1 µM), for inactives: at the top dose activity, negative = inhibition, most hits filed as inhibitors; also: potency is read from the fitted curve at half-maximal effect; % is scaled to controls: 0 for no effect and ±100 for the full control effect; nearly all actives have a fitted effect of over 65% in size
#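 Per well, imaged GFP fluorescence of HEPG2 CAGA-GFP cells gives the signal; cells get compound, then TGF-beta (500 pg/mL final), 18 h at 37 degrees C; %Activity versus -TGF-beta and +DMSO controls.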
# TDP1 cell noCPT – qHTS for Inhibitors of human tyrosyl-DNA phosphodiesterase 1 (TDP1): qHTS in cells in absence of CPT | DT40 Tdp1-/- hTDP1 cells, no CPT, ATP luminescence, 48 h | Potency, µM (highest dose often 46.2 µM), inactives show at the top dose activity change, negative = growth inhibition, hits mostly inhibitors | hit rate 15% among 420,000 | AID 686978, 2013; also: potency is read from the fitted curve at half-maximal effect; % is scaled to controls: 0 for no effect and ±100 for the full control effect; nearly all actives have a fitted effect of over 55% in size
#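 Compound effects on proliferation are scored in DT40 Tdp1-/-;hTDP1 cells in the absence of CPT. ATP levels (CellTiter-Glo luminescence) are recorded after a ≥48 hr, 37 °C incubation.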
# TDP1 block – blocks human tyrosyl-DNA phosphodiesterase 1 | Q9NUW8 | recombinant TDP1, AlphaScreen DNA substrate cleavage | Potency, µM (doses to about 130 µM), inactives show at the top dose activity change, negative = inhibition, actives largely listed as inhibitors | hit rate 0.28% among 350,000 | AID 485290; also: potency is read from the fitted curve at half-maximal effect; % is scaled to controls: 0 for no effect and ±100 for the full control effect; nearly all actives have a fitted effect of over 40% in size
# Target sequence (Q9NUW8 whole entry, looked up): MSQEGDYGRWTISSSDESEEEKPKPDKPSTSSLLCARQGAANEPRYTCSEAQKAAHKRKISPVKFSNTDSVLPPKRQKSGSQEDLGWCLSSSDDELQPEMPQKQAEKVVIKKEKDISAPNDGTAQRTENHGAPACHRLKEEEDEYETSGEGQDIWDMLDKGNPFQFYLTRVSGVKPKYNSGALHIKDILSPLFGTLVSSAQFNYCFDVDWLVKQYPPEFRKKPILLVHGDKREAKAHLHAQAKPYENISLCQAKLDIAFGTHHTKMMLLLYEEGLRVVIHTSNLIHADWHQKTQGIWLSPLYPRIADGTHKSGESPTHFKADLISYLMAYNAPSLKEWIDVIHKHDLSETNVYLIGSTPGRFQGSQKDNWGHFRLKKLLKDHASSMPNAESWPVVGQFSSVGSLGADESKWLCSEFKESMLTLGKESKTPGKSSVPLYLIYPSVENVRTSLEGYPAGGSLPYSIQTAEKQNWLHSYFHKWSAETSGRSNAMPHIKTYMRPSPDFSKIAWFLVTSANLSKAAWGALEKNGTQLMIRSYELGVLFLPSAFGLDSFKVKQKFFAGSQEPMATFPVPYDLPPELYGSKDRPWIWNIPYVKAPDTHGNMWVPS
#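 E. coli-derived human Tdp1, 1 nM final. Cpd preinc 15 min RT; substrate 15 nM final, 5 min RT; AS bead mix 10 ug/ml final, 10 min RT. Signal loss = tyrosine-FITC cleavage. No-enzyme wells = max signal.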
# HepG2 tox – HepG2 cytotoxicity, counter-screen for TGF-b inhibitors. hit rate 0.76% among 410,000. Potency, µM (highest dose often 46.1 µM), for inactives: top-dose activity change, negative = cytotoxicity, most hits filed as cytotoxic. HepG2 CAGA-GFP viability, ATP luminescence, 18 h. AID 588856; also: potency is read from the fitted curve at half-maximal effect
#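 HepG2 CAGA-GFP cells (1000/well, DMEM with 1% FBS) received compound, then TGF-beta at 500 pg/mL final, and were incubated 18 hours at 37 degrees C. Viability was read by CellTiter-Glo luminescence. Media-only wells were set as complete cell-killing and DMSO as no toxicity.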
# DT40 TDP1 CPT – growth inhibition of DT40 Tdp1-/-;hTDP1 cells with camptothecin (screen for TDP1 inhibitors); Potency, µM (highest dose often 46.2 µM), without a hit: at the highest dose activity change, negative = growth inhibition, actives largely listed as inhibitors; hit rate 12% among 420,000; chicken DT40 Tdp1-/-;hTDP1 cells + 20 nM CPT, ATP luminescence, 48 h; also: potency is read from the fitted curve at half-maximal effect; % is scaled to controls: 0 for no effect and ±100 for the full control effect; nearly all actives have a fitted effect of over 55% in size
#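 Chicken DT40 Tdp1-/- cells stably complemented with human TDP1 were seeded at 400 cells/well in medium containing 20 nM camptothecin, exposed to pin-transferred compounds, and grown at 37 °C for at least 48 hr. Viability was read as ATP luminescence.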
# IL-1B inflam inh – inflammasome signaling inhibition, IL-1 beta readout; THP-1 LPS/ATP IL-1B secretion, AlphaLISA, 16 h; stronger effect = lower value; activity change, % at 57.5 µM; hit rate 4.7% among 360,000; AID 743279; in the data active = activity change below about -50%; inconclusive = mostly about -30% to -49%; also: % is scaled to controls: 0 for no effect and ±100 for the full control effect
#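 Secreted IL-1B measured by AlphaLISA bead assay after 16 h compound exposure of THP-1 cells; compounds (final up to 57.5 uM) added 1 h before LPS (250 ng/mL) and ATP (1.25 mM) stimulation; lower signal means less secretion.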
# The depositor's hits bear a star; ? = inconclusive; . = not tested or not shown; ! = not active in a repeat; [ ] = another dose, or the depositor's remark. Unless noted, calls follow the shape of the dose curve; as a rule, active = well fitted curve in the direction sought with a large enough effect; inconclusive = small, poorly fitted or top-dose-only effect, or another doubt; inactive = no such curve, though single readings can be large; an effect the other way counts as inactive or inconclusive.
SMILES,TGFb inhibitor,TDP1 cell noCPT,TDP1 block,HepG2 tox,DT40 TDP1 CPT,IL-1B inflam inh
Cc1cccc(C)c1NC(=O)c1cccn(Cc2ccc3c(c2)OC(F)(F)O3)c1=O,-23%,?,0%,11µM*,?,-25
Cc1ccc(C(C)(C)C)c(OCC(=O)Nc2ccc(Cl)cc2C(=O)c2ccccc2)c1,23%,?,6%[12.3 µM],1%,-25%,.
C[N+]1(C)C2CC[C@H]1CC(OC(=O)[C@@H](CO)c1ccccc1)C2 (stereo partly specified),.,.,6%,.,.,.
CN1CCCC(C(=O)c2ccc(-c3ccccc3)cc2)C1 (stereo unspecified),-5%,18µM*,.,-18%,?,-12
CCC1(C)Cc2ccccc2-c2c1c(=O)n(Cc1ccccc1)c1nnnn21 (stereo unspecified),-4%,?,-1%,-8%,?,-4
OCCN1CCN(CCCN2c3ccccc3Sc3ccc(C(F)(F)F)cc32)CC1,?,18µM*,5%,-66%,16µM*,-57*
CCCBr,.,.,7%,.,.,.
NCCCCC(NC(CCc1ccccc1)C(=O)O)C(=O)N1CCCC1C(=O)O (stereo unspecified),.,5%,10%[56.1 µM],.,14%,.
COc1cc(/C=N/NP(=S)(c2ccccc2)c2ccccc2)ccc1O,-26%,-1%,4%,-40%,-1%,60
C=CCNc1nnc(Sc2ncccc2[N+](=O)[O-])s1,-27%,7.3µM*,9%,-33%,5.2µM*,-14
CCCCOC(=O)c1ccccc1C(=O)OCc1ccccc1,2%,-8%,40µM*!,-3%,19%,-3
COc1ccc(C(=O)Nc2ccc(S(=O)(=O)N(Cc3ccccc3)c3ccccc3)cc2)cc1,-27%,5.2µM*,6%,-13%,13µM*,.
ClC1=C(Cl)C2(Cl)C3C(Cl)C(Cl)CC3C1(Cl)C2(Cl)Cl (stereo unspecified),.,.,-6%,.,.,.
C[N+](C)(C)CCCl,.,.,5%,.,.,.
CC(O)C(C)OC(=O)[C@@H]1C[C@@H]2c3cccc4c3c(cn4C(C)C)C[C@H]2N(C)C1 (stereo partly specified),.,?,12%[56.1 µM],.,?,.
CC(C)OP(=O)(OC(C)C)C(Nc1ccccc1)c1ccccc1C(F)(F)F (stereo unspecified),-23%,?,6%,-1%,?,-12
Cn1cc(Br)c(C(=O)Nc2ccc3c(C(F)(F)F)cc(=O)oc3c2)n1,8%,3%,0%,24%,-14%,-4
CCCCCCC(=O)O[C@H]1CC[C@H]2[C@@H]3CC[C@H]4CC(=O)C=C(C)[C@]4(C)[C@H]3CC[C@]12C,.,?,.,.,3%,.
COc1cccc(-n2c(/C=C/c3cccc(C)c3)nc3ccccc3c2=O)c1,-7%,23µM*,-5%[12.3 µM],6%,?,.
O=C(c1ccc(C(F)(F)F)cc1)C1CCCN(C2CCSCC2)C1 (stereo unspecified),0%,?,0%,-6%,?,-9
Cn1ccc2c(-c3ccc(F)nc3)cc3c(c21)C1CCC3C1 (stereo unspecified),-24%,?,.,-15%,?,41
Cc1[nH]c(=O)n(C(C)(C)C)c(=O)c1Cl,.,.,8%,.,.,.
Cc1[nH]c2ccc(OC(=O)N3CCOCC3)cc2c1C(=O)OC(C)C,?,?,4%,-33%,?,-2
CSc1ncc(CN2CCCC(C(=O)c3cccc(Cl)c3)C2)cn1 (stereo unspecified),-21%,?,5%,-11%,21µM*,-13
c1ccc(C(O[C@H]2CCCN(CCc3ccc4c(c3)OCO4)C2)c2ccccc2)cc1,.,24µM*,.,.,?,.
SMILES,TGFb inhibitor,TDP1 cell noCPT,TDP1 block,HepG2 tox,DT40 TDP1 CPT,IL-1B inflam inh
CCCCCNc1c(C(=O)OCC)c(=O)[nH]c2ccccc12,-5%,13µM*,-1%,-22%,?,1
COc1ccc(NC(=O)C2(C)Cc3c(-c4ccc(N(C)C)cc4)ccnc3O2)cc1OC (stereo unspecified),7%,?,.,-21%,?,18
Oc1cccc[c]1[Hg][Cl],.,0.15µM*,.,.,0.19µM*,.
CCCCCCCCCC[N+](C)(C)CCCCCCCCCC,.,0.94µM*,2%,.,1.3µM*,.
C[C@H]1C[C@@H]2[C@H]([C@@H](O)C[C@@]3(C)[C@H]2CC[C@]3(O)C(=O)COC(=O)CCC(=O)O)[C@@]2(C)C=CC(=O)C=C12,.,-16%,.,.,?,.
CC(=O)NC(C)Cc1ccccc1 (stereo unspecified),16%,-10%,-6%,3%,11%,8
CSc1ccccc1C(=O)C1CCCN(Cc2cccc(C)n2)C1 (stereo unspecified),?,?,6%,-36%,?,-75*
CCC12CN3CC(CC)(CN(C1)C3c1c(C)[nH]c(=O)[nH]c1=O)C2=O (stereo unspecified),44%,-8%,7%,6%,-8%,.
Nc1c(C(=O)OCc2ccccc2)c2nc3ccccc3nc2n1Cc1cccs1,?,?,2%,2%,?,-90*
Cc1cccc(-n2c(/C=C/c3ccccc3O)nc3ccccc3c2=O)c1,11µM*,?,5%[2.28 µM],-22%,?,.
Cc1cccc(N)c1C,.,.,9%,.,.,.
COC(=O)C1=C(c2cc3ccccc3o2)C[C@@H]2CC[C@H]1N2C,17%,-19%,0%,-5%,-20%,0
CNNC,.,-1%,1%[56.1 µM],.,-25%,.
CCN(CC)c1ccc(/C=C2/C(=O)NC(=O)N(CC3CCCO3)C2=O)cc1 (stereo unspecified),36%,-27%,-1%,-8%,-24%,-5
CCOC(=O)C1(c2ccccc2)CCN(CC(=O)Nc2cccc3ccccc23)CC1,?,?,5%,1%,?,-16
COc1ccc2ccc(O)c(CN3CC=C(c4ccccc4)CC3)c2c1,?,18µM*,0%,-38%,?,-16
CCn1c(O)c(/C=N/NC(=O)c2ccccc2)c(=O)n(CC)c1=S,-10%,29µM*,8%,-27%,?,138
CCOP(=O)(Nc1ccc2c(c1)C(=NNC(N)=S)c1ccccc1-2)OCC,?,9.2µM*,.,-32%,18µM*,0
Cc1cc(C=C2C(=O)N(C)C(=S)N(C)C2=O)c(C)n1-c1cccnc1,10%,?,1%,9%,?,-68*
O=C(NCc1ccccc1)c1cccn(Cc2ccccc2)c1=O,?,?,.,-36%,?,14
